According to the supplement of paper PMC11732987, “Enantioselective OTUD7B fragment discovery through chemoproteomics screening and high-throughput optimisation” (Communications Chemistry, 2025):

Assays:
Test in all cases: log2 ratio of Biotin-Ahx-Ub-VS probe labelling (fragment/DMSO); higher = less target engagement (more negative = stronger competition), active = hit call of the paper (q ≤ 0.05, log2 ratio ≤ -1)
Conditions in all cases: compound concentration: 200 uM; treatment time: 3 h
USP42 = target: T1, USP42 (UniProt Q9H9J4)
T1 sequence (whole entry): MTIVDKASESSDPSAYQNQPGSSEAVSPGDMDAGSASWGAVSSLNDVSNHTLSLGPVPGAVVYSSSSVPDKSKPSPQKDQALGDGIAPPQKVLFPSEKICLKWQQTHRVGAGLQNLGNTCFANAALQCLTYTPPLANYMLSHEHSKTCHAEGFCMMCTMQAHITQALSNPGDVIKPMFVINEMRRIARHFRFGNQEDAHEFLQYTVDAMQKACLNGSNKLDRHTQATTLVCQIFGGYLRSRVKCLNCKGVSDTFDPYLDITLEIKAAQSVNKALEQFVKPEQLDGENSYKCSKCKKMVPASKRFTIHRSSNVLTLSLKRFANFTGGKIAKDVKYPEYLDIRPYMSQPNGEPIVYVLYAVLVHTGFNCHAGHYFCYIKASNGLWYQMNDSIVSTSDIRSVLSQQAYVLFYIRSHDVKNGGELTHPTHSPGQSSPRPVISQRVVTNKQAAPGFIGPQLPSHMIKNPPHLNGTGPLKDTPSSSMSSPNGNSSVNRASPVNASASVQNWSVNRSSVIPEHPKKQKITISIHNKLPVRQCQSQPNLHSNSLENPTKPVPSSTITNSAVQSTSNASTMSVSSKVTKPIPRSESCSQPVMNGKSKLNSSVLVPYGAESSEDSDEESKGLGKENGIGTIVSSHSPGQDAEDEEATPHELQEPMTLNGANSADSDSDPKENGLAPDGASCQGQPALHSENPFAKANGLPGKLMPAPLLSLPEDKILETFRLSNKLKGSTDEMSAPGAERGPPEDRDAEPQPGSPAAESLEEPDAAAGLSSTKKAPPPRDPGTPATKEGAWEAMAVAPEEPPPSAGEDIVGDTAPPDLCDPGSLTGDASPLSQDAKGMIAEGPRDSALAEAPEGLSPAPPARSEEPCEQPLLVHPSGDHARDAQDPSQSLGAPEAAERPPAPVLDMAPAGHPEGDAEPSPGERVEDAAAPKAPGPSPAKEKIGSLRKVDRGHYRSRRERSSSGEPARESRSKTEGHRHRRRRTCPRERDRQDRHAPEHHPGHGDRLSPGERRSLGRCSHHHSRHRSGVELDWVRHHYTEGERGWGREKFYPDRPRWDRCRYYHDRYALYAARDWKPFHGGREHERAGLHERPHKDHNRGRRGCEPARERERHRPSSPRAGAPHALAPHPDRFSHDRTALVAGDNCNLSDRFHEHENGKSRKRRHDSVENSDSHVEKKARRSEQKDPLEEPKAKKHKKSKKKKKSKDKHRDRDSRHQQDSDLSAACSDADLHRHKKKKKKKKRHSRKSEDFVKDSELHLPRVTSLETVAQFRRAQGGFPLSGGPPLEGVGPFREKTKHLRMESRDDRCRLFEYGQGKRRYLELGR
Method in brief: (§1)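 HEK293T lysate, 495 µg per sample in Tris/CHAPS/IGEPAL buffer with protease inhibitors, was treated in triplicate with fragment at 200 µM or vehicle for 3 h and then with Biotin-Ahx-Ub-VS at 0.5 µM final for 1 h. Labelled DUBs were NeutrAvidin-enriched, digested with LysC and trypsin, and run by diaPASEF LC-MS/MS. Spectronaut label-free quantities were global-median-normalised, and values are average log2 fragment/vehicle ratios by unpaired t-test on proteins with ≥2 unique peptides.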

USP46 = USP46 (UniProt P62068)
Method in brief: as §1

USP47 = target: T2, USP47 (UniProt Q96K76)
T2 sequence (whole entry): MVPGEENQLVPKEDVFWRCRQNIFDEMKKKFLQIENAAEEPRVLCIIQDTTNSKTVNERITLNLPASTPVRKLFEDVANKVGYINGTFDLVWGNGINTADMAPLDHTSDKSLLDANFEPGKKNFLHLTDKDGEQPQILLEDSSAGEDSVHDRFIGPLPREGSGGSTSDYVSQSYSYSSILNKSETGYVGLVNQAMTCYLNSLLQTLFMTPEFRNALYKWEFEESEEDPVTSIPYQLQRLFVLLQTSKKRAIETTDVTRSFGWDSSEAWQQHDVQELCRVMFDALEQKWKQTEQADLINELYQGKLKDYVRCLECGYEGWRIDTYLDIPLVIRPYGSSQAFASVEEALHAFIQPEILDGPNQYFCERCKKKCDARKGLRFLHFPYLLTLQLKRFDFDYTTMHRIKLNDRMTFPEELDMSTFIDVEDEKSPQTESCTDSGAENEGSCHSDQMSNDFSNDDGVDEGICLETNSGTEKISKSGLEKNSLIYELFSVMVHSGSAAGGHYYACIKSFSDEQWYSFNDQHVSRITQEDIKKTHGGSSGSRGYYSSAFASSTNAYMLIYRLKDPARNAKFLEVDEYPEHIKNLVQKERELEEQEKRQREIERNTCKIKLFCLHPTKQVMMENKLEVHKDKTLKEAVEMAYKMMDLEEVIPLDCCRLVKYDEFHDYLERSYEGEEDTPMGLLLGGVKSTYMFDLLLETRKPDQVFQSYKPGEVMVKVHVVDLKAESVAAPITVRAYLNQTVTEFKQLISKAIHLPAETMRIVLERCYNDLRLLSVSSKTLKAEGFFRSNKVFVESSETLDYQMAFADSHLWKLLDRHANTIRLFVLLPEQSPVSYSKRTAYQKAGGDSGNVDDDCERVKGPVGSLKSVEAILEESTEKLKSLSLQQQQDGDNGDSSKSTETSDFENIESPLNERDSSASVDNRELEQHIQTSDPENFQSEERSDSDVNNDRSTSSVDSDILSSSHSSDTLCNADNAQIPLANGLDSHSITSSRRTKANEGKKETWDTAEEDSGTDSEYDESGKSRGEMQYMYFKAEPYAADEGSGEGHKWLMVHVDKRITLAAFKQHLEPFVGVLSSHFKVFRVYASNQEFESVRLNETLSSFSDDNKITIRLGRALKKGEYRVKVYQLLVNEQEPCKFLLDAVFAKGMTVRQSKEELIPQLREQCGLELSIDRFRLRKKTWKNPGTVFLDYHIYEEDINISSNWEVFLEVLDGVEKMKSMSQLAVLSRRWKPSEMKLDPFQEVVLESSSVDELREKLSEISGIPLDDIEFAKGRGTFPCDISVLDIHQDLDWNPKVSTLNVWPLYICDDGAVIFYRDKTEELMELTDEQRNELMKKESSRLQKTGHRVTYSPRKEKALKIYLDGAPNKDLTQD
Method in brief: as §1

USP48 = target: T3, USP48 (UniProt Q86UV5)
T3 sequence (whole entry): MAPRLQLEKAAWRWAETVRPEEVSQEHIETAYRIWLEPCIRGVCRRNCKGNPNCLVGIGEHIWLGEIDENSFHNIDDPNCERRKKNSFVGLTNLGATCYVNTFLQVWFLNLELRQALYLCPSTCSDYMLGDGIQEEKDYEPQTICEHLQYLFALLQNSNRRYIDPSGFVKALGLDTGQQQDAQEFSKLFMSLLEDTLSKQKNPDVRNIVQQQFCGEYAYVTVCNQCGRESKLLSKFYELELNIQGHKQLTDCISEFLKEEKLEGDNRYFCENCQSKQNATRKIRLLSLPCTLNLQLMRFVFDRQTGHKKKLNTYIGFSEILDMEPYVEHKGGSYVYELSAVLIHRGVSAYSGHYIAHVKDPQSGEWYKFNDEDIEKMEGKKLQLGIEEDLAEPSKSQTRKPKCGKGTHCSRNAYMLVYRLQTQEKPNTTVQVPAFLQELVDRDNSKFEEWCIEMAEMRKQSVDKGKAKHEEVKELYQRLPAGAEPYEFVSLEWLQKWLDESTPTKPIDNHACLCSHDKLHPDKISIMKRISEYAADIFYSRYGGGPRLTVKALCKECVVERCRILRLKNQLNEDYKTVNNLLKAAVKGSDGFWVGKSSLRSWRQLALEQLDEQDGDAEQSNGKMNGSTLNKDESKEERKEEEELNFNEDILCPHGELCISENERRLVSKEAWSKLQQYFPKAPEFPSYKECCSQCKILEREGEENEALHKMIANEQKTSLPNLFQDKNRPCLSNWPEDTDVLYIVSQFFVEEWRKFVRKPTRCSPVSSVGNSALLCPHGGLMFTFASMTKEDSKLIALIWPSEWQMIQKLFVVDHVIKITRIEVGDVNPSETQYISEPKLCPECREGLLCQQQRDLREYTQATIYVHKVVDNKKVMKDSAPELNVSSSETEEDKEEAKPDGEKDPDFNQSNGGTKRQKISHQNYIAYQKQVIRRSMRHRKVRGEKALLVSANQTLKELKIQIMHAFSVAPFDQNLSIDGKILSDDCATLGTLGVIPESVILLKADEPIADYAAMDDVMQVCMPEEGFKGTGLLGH
Method in brief: as §1

USP5 = target: T4, USP5 (UniProt P45974)
T4 sequence (whole entry): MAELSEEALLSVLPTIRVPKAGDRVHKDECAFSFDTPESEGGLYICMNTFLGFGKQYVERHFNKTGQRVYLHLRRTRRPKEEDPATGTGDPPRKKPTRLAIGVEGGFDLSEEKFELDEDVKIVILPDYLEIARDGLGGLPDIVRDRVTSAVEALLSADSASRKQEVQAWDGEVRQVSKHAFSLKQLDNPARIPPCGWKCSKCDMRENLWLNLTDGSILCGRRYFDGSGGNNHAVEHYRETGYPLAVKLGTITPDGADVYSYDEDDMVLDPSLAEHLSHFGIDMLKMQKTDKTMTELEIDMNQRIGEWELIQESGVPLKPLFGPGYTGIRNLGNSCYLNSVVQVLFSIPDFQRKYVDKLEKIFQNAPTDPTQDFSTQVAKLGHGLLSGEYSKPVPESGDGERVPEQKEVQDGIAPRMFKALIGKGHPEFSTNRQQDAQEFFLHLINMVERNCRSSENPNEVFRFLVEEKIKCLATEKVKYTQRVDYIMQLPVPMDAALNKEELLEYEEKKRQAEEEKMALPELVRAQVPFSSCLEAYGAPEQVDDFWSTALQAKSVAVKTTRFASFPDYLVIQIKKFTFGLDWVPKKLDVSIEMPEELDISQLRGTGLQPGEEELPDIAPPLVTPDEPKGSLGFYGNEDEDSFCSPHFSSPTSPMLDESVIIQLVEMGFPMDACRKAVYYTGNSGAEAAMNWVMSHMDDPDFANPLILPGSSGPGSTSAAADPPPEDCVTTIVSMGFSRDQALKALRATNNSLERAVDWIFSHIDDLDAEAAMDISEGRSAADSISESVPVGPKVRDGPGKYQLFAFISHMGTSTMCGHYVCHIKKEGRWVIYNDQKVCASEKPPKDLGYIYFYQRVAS
Method in brief: as §1

USP54 = USP54 (UniProt Q70EL1)
Method in brief: as §1

USP7 = USP7 (UniProt Q93009)
Method in brief: as §1

USP8 = target: T5, USP8 (UniProt P40818)
T5 sequence (whole entry): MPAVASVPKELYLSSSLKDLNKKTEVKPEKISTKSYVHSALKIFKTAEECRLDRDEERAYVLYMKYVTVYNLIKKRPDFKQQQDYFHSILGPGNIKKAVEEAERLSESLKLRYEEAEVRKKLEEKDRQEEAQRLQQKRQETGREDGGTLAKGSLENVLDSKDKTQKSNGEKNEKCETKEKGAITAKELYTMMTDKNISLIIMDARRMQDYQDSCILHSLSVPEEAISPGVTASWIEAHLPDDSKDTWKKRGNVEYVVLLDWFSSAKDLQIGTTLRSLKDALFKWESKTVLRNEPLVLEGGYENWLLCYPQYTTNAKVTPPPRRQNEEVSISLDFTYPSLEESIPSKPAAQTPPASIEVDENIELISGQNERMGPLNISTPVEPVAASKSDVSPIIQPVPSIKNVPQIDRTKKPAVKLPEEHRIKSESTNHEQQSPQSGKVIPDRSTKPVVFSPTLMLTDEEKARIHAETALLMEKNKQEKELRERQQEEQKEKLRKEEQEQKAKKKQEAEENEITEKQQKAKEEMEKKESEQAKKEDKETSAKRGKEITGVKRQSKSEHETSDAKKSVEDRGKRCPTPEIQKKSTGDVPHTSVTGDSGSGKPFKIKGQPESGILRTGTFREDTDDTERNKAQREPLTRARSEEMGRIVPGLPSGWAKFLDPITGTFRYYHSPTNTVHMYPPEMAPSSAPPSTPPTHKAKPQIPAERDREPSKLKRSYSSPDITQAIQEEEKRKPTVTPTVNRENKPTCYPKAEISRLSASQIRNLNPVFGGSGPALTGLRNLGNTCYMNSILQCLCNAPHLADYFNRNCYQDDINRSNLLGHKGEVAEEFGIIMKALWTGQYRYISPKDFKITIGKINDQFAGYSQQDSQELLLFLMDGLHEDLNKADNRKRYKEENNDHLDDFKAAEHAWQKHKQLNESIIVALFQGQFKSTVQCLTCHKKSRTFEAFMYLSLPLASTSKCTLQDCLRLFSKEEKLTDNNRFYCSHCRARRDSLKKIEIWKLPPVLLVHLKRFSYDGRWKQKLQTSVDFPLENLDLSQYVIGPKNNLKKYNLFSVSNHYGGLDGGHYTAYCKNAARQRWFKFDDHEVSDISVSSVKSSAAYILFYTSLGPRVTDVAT
Method in brief: as §1

Measured: log2 ratio of Biotin-Ahx-Ub-VS probe labelling

Chain of USP7 (Q93009 whole entry, looked up): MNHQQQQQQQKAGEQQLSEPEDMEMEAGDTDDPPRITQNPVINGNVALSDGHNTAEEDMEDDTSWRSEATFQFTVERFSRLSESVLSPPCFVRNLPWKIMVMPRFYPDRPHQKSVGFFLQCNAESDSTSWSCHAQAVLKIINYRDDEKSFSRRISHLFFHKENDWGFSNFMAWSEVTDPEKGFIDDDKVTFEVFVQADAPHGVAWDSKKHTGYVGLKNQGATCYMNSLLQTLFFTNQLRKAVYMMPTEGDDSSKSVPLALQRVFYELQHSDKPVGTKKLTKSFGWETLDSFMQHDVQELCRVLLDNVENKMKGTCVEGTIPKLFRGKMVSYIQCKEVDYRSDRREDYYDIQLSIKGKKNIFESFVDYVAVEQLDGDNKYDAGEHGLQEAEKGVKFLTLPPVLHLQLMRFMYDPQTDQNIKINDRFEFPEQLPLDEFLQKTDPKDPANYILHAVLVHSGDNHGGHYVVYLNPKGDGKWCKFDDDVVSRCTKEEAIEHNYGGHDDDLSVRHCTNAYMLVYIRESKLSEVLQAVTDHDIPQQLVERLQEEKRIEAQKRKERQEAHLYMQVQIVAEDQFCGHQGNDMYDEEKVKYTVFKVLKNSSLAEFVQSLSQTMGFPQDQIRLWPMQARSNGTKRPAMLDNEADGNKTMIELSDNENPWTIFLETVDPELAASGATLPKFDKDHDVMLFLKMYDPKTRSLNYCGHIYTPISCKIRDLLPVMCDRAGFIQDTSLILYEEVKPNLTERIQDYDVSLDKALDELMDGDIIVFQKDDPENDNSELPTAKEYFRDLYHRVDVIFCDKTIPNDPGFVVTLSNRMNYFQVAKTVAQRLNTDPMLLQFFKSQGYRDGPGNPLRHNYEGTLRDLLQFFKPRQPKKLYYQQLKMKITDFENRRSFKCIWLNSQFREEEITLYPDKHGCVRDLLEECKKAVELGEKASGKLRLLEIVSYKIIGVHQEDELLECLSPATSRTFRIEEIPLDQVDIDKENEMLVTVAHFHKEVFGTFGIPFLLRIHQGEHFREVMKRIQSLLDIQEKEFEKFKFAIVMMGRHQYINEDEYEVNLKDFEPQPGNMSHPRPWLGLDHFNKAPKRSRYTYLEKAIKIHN
Chain of USP54 (Q70EL1 whole entry): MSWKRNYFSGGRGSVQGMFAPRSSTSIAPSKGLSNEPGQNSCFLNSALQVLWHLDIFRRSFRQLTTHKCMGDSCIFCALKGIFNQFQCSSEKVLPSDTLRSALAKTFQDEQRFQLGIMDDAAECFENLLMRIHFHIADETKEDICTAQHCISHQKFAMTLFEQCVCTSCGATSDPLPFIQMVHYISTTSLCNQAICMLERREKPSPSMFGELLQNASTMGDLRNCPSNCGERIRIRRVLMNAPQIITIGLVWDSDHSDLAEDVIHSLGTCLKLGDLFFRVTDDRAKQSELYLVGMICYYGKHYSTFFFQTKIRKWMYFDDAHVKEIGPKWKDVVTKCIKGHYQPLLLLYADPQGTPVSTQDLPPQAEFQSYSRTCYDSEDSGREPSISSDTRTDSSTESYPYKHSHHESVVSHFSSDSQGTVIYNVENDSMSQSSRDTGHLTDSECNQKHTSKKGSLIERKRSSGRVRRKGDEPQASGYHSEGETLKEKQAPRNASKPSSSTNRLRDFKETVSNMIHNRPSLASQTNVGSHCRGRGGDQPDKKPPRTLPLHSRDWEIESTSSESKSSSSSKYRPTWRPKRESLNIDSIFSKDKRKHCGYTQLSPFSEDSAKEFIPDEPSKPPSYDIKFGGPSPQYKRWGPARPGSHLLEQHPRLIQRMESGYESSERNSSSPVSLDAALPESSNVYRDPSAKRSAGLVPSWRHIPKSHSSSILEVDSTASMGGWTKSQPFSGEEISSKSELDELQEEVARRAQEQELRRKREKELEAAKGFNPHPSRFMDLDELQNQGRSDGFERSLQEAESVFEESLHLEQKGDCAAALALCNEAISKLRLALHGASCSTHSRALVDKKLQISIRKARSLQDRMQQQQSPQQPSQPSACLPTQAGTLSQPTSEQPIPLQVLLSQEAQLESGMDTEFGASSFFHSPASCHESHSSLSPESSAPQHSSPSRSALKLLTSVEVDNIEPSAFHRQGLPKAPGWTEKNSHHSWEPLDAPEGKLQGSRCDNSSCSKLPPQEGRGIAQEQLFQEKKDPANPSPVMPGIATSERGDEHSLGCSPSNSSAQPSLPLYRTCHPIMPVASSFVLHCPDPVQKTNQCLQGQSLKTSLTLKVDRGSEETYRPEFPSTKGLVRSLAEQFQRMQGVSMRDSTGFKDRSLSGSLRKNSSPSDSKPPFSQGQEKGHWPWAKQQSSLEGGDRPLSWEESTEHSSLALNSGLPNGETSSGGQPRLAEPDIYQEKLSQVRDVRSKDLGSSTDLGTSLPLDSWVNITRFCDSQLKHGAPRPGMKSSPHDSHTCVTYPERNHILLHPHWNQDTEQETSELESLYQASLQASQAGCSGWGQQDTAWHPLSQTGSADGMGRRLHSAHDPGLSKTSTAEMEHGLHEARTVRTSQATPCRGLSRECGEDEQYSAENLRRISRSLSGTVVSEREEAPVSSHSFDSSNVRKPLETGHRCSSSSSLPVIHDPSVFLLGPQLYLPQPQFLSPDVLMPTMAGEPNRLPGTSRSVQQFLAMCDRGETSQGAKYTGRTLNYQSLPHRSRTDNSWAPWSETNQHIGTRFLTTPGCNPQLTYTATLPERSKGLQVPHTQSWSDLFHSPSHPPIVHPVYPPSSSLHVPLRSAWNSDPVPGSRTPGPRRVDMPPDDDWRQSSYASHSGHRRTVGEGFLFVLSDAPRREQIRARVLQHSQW
Chain of USP46 (P62068 whole entry): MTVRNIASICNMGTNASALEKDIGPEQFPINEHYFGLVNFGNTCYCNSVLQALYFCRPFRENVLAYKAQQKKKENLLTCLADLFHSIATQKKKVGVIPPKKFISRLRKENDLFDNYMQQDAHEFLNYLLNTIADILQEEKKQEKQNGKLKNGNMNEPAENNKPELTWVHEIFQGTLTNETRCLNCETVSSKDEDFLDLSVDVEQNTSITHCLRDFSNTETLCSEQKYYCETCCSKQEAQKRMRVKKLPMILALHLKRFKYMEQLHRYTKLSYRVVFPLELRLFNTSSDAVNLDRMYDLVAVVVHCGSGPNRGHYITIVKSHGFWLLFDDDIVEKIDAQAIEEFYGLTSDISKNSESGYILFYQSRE

Cl.O=C(CCl)NCCc1ncc(F)cc1F
inactive: USP42 -0.132 | USP46 -0.0594 | USP47 0.122 | USP48 -0.466 | USP5 -0.0776 | USP54 -0.439 | USP7 -0.34 | USP8 -0.607
